Measured values reported in PubChem BioAssay (NCI).
About 83,000 compounds went through this panel and 20% of them were active in at least one assay; those are over-represented in the sample as a whole.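 A percent growth of 40 corresponds to 60% growth inhibition; 0 means no net growth; -100 means all cells died. Active threshold: below 10.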 Values without a mark were called inactive. Active and inactive are the calls of the source.

Assays:
Test in all cases: NCI-60 one-dose screen, 48 h (100 = growth as untreated, 0 = no growth, -100 = all killed)
Details in all cases: 10 µM unless noted
[1] = system: NCI-H23 lung
[2] = system: NCI-H226 lung
[3] = system: NCI-H322M lung
[4] = system: HOP-62 NSCLC
[5] = system: NCI-H460 lung
[6] = system: HOP-92 NSCLC
[7] = system: NCI-H522 lung
[8] = system: A549/ATCC NSCLC
[9] = system: 786-0 renal
[10] = system: COLO 205 colon
[11] = system: DU-145 prostate
[12] = system: K-562 leukemia
[13] = system: MALME-3M melanoma
[14] = system: MDA-MB-231 breast
[15] = system: SF-268 CNS
[16] = system: SF-295 CNS
[17] = system: SF-539 CNS
[18] = system: UACC-257 melanoma
[19] = system: RXF 393 renal

Row | Compound | growth [1] [%] | growth [2] [%] | growth [3] [%] | growth [4] [%] | growth [5] [%] | growth [6] [%] | growth [7] [%] | growth [8] [%] | growth [9] [%] | growth [10] [%] | growth [11] [%] | growth [12] | growth [13] [%] | growth [14] [%] | growth [15] [%] | growth [16] [%] | growth [17] [%] | growth [18] | growth [19]
1 | COc1ccc(/C(C)=C(\c2ccc(Cl)cc2)c2ccc(OCCN(C)C)cc2)cc1F | 86.7 | 95.5 | 77.4 | 64.8 | 22.2 | 65.6 | 87.5 | 59 | 62.9 | 26 | 79.5 | 3.97% (active) | 19.2 | 71.3 | 74.5 | 42.5 | 55.2 | 5.92% (active) | 
2 | Cn1nnnc1-c1ccc(N)cc1 | 88.7 | 107 | 92.7 | 95.9 | 105 | 96.3 | 84.2 | 95.6 | 93.8 | 110 | 99 |  | 99.1 | 106 | 91.7 | 98.1 | 98.8 | 106% | 111%
3 | CC(=O)c1sc(-c2ccccc2)cc1N | 101 | 96.6 | 96.9 | 94.4 | 102 | 97.7 | 72.5 | 76 | 92.7 | 109 | 102 |  | 112 | 99.6 | 104 | 99.7 | 97.1 | 90.6% | 107%
4 | O=C1c2ccccc2C(=O)c2cc(Cn3cc[n+](Cc4ccc5ccccc5c4)c3)ccc21 | 75.6 | 83.3 | 91 | 107 | 94 | 47.8 | 38.9 | 110 | 98.8 | 58.6 | 115 | 32.5% | 66.5 | 81.4 | 72.5 | 94.9 | 84.1 | 56.1% | 
5 | Cc1c(C(=O)O)nnn1-c1nccs1 | 94.5 | 95.9 | 99.8 | 84.1 | 98.5 | 82.4 | 77.9 | 79.2 | 97.1 | 107 | 104 |  | 102 | 91.6 | 102 | 101 | 92 | 80.8% | 112%
6 | Cn1ccc(Cc2cnc(N)s2)n1 | 101 | 98.8 | 102 | 100 | 106 | 98.1 | 84.3 | 84.3 | 101 | 105 | 110 |  | 100 | 104 | 100 | 107 | 99.5 | 81.7% | 107%
7 | CCOC(=O)c1ccc(-c2ccc3cc(OC)ccc3c2)nc1C | 93 | 116 | 90.3 | 107 | 103 | 104 | 72.7 | 95.4 | 85.7 | 105 | 103 |  | 92.8 | 104 | 96.4 | 100 | 98.9 | 107% | 116%
8 | O=c1[nH]nc(-c2ccc(Cl)cc2)cc1Cc1ccccc1 | 92.3 | 79.9 | 155 | 90.5 | 104 | 86.2 | 35 | 42.1 | 96.9 | 116 | 104 | 79% |  | 79.5 | 99.4 | 89.6 | 65.2 | 84.3% | 3.35% (active)
9 | COc1cccc(/C=C2\COc3ccc(O)cc3C2=O)c1OC | 86.6 | 95.2 | 90.5 | 88.4 | 67.8 | 86.8 | 28.7 | 105 | 86.1 | 92.1 | 45.1 | 5.8% (active) | 73.9 | 85.1 | 85 | 95.7 | 72.2 | 83.3% | 
